Measurements reported in PubChem BioAssay (NCI).
This is part of a sample that, as a whole, favours compounds with a hit. Of some 83,000 tested, about 20% had one in any assay.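 The test compound was applied at a single concentration to cells in 96-well plates for 48 hours, and percent growth was recorded.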 The source made the active and inactive calls. Rule for the calls: active = growth percent below 10; inactive = the rest.

Legend:
Experiment in all cases: NCI-60 one-dose screen, 48 h (100 = growth as untreated, 0 = no growth, -100 = all killed)
Conditions in all cases: 10 µM unless noted
T-47D breast = test system: T-47D breast
BT-549 breast = test system: BT-549 breast
MDA-MB-435 melanoma = test system: MDA-MB-435 melanoma
SW-620 colon = test system: SW-620 colon
MCF7 breast = test system: MCF7 breast
HCT-116 colon = test system: HCT-116 colon
HCC-2998 colon = test system: HCC-2998 colon
KM12 colon = test system: KM12 colon

Measured: growth

COc1ccc(C(=O)c2cc(C)c(OC)c(C)c2)cc1OC(=O)CCl
inactive: T-47D breast 62.7% | BT-549 breast 15.2% | SW-620 colon 26.5% | MCF7 breast 19.2% | HCC-2998 colon 27% | KM12 colon 12.2%
active: MDA-MB-435 melanoma -23.5% | HCT-116 colon 6.62%

COc1ccc(/C(=C\c2cc(OC)c(OC)c(OC)c2)C(=O)N2CCN(c3ccccc3)CC2)cc1O
inactive: T-47D breast 87.4% | BT-549 breast 103% | MDA-MB-435 melanoma 98.1% | SW-620 colon 104% | MCF7 breast 92.5% | HCT-116 colon 106% | HCC-2998 colon 98.1% | KM12 colon 96.7%

COc1cc2nccc(Oc3ccc(NC(=O)C4(C(=O)Nc5ccc(F)cc5)CC4)cc3)c2cc1Oc1ccc(N)cn1
inactive: BT-549 breast 61.9% | SW-620 colon 36.8% | HCT-116 colon 40.7% | HCC-2998 colon 72%
active: T-47D breast 5.99% | MDA-MB-435 melanoma 3.34% | MCF7 breast 9.52% | KM12 colon 3.7%

COc1ccc(-c2nc(-c3cc(OC)cc(OC)c3)[nH]c2-c2ccc(OC)cc2)cc1
inactive: BT-549 breast 51% | MDA-MB-435 melanoma 48.7% | SW-620 colon 73.6% | MCF7 breast 34.9% | HCT-116 colon 40.8% | HCC-2998 colon 42.9% | KM12 colon 46.5%
active: T-47D breast 6.56%

O=C(O)c1ccccc1N=Cc1ccccc1
inactive: T-47D breast 101% | BT-549 breast 112% | MDA-MB-435 melanoma 95.2% | SW-620 colon 107% | MCF7 breast 109% | HCT-116 colon 101% | HCC-2998 colon 102% | KM12 colon 105%

FC(F)(F)c1ccc(/C=N/Nc2nnc3n2N=C(c2ccc(Cl)cc2)CS3)cc1
inactive: T-47D breast 65.5% | BT-549 breast 58.2% | MDA-MB-435 melanoma 70.8% | SW-620 colon 77.6% | MCF7 breast 61.2% | HCT-116 colon 32.8% | HCC-2998 colon 98.7% | KM12 colon 76.9%

CCNS(=O)(=O)c1ccc(C)cc1
inactive: T-47D breast 106% | BT-549 breast 114% | MDA-MB-435 melanoma 111% | SW-620 colon 107% | MCF7 breast 94.9% | HCT-116 colon 113% | HCC-2998 colon 106%

CNC(=O)c1cc(Oc2ccc(NC(=O)c3nc(S(C)(=O)=O)sc3-c3ccc(F)cc3)cc2)ccn1
inactive: T-47D breast 26.3% | BT-549 breast 105% | MDA-MB-435 melanoma 98.2% | SW-620 colon 104% | MCF7 breast 29.5% | HCT-116 colon 85.3% | HCC-2998 colon 80.2% | KM12 colon 25.3%

O=C1/C(=C\c2cccn2Cc2ccc(F)cc2)c2ccccc2N1c1c(Cl)cccc1Cl
inactive: T-47D breast 19% | BT-549 breast 95.6% | MDA-MB-435 melanoma 107% | SW-620 colon 92% | MCF7 breast 12.6% | HCT-116 colon 70.8% | HCC-2998 colon 81.5% | KM12 colon 54.4%

CO[C@@]12[C@@H]3NC3CN1C1=C(C(=O)C(N)=C(C)C1=O)[C@@H]2COC(N)=O (some centres undefined)
inactive: T-47D breast 40.8% | BT-549 breast 28.6% | MDA-MB-435 melanoma 34.9% | SW-620 colon 10.4%
active: MCF7 breast 6.55% | HCT-116 colon 6.78% | HCC-2998 colon -44.8%

COc1cccc2nc(Nc3cccc(NC(=O)c4ccc(N5CCN(C)CC5)c(C(F)(F)F)c4)c3)ccc12
active: SW-620 colon -33.3% | MCF7 breast -12.9% | HCT-116 colon 6.56% | HCC-2998 colon -7.74% | KM12 colon -7.59%
inactive: T-47D breast 36.7% | BT-549 breast 67% | MDA-MB-435 melanoma 19.9%

CCN(CC)CCCC(C)Nc1cnc(C(=O)Nc2ccc(Cl)c3cccnc23)cn1 (centres undefined)
active: T-47D breast -49.3% | MDA-MB-435 melanoma -57.8% | SW-620 colon 0.619% | MCF7 breast -2.14% | HCT-116 colon -52.4%
inactive: BT-549 breast 80.1% | HCC-2998 colon 32.6% | KM12 colon 30.3%

COc1cc2nccc(Oc3ccc(NC(=O)C4(C(=O)Nc5ccc(F)cc5)CC4)cc3)c2cc1O
inactive: T-47D breast 55.3% | BT-549 breast 79.9% | MDA-MB-435 melanoma 52.6% | SW-620 colon 34.4% | MCF7 breast 51.2% | HCT-116 colon 52% | HCC-2998 colon 79.3% | KM12 colon 22.5%

COCCCNCC(=O)Nc1c(C)cccc1C
inactive: T-47D breast 103% | BT-549 breast 104% | MDA-MB-435 melanoma 112% | SW-620 colon 114% | MCF7 breast 114% | HCT-116 colon 110% | HCC-2998 colon 122% | KM12 colon 109%

C/C=C(\C)C(C(=O)NC1CCCCC1)N(C(=O)C1CCc2cc(F)ccc2O1)c1ccc([N+](=O)[O-])cc1 (centres undefined)
inactive: T-47D breast 88.1% | BT-549 breast 90.1% | MDA-MB-435 melanoma 87.7% | SW-620 colon 94.9% | MCF7 breast 77% | HCT-116 colon 60.3% | HCC-2998 colon 98.4% | KM12 colon 95.8%

CC(C)[C@H](CN)NC[C@H](C)NS(=O)(=O)c1ccc(C(C)(C)C)cc1
inactive: T-47D breast 80.5% | BT-549 breast 81.2% | MDA-MB-435 melanoma 99.7% | SW-620 colon 94.2% | MCF7 breast 90.2% | HCT-116 colon 86.2% | HCC-2998 colon 105% | KM12 colon 101%

O=C(NCC(c1ccsc1)N1CCCCCC1)c1ccc(C(F)(F)F)cc1 (centres undefined)
inactive: T-47D breast 91.7% | BT-549 breast 99.8% | MDA-MB-435 melanoma 91.8% | SW-620 colon 96.6% | MCF7 breast 94.5% | HCT-116 colon 88.9% | HCC-2998 colon 102% | KM12 colon 76.8%

NC(N)=N/N=C/c1ccccc1
inactive: T-47D breast 94% | BT-549 breast 102% | MDA-MB-435 melanoma 93.6% | SW-620 colon 104% | MCF7 breast 93% | HCT-116 colon 92.8% | HCC-2998 colon 98.1% | KM12 colon 103%

Nc1nc(N)c2cc(Sc3ccc(Cl)cc3)ccc2n1
active: HCC-2998 colon 6.07%
inactive: T-47D breast 56.4% | BT-549 breast 54.7% | MDA-MB-435 melanoma 28.6% | SW-620 colon 25.8% | MCF7 breast 19.7% | HCT-116 colon 16.2% | KM12 colon 20.5%

C#CCNC(=S)N/N=C(\C)c1ccccn1
active: BT-549 breast -2.53% | MCF7 breast 4.54% | HCT-116 colon 1.22%
inactive: T-47D breast 24.1% | MDA-MB-435 melanoma 33.1% | SW-620 colon 34.3% | HCC-2998 colon 35.1% | KM12 colon 23.5%

O=Cc1ccc2nc(C(Cl)(Cl)Cl)ccc2c1
inactive: T-47D breast 97.6% | BT-549 breast 95.9% | MDA-MB-435 melanoma 99.6% | SW-620 colon 98.3% | MCF7 breast 82.5% | HCT-116 colon 96.7% | HCC-2998 colon 109% | KM12 colon 100%

Clc1ccccc1Nc1nnc(-c2ccncc2)s1
inactive: T-47D breast 89.5% | BT-549 breast 90.4% | MDA-MB-435 melanoma 93.6% | SW-620 colon 91.6% | MCF7 breast 96% | HCT-116 colon 102% | HCC-2998 colon 106% | KM12 colon 107%

COc1cccc(CC(C)=C(c2ccc(OCCCN(C)C)cc2)c2ccc(OCCCN(C)C)cc2)c1
active: T-47D breast -68.2% | MDA-MB-435 melanoma -91.7% | SW-620 colon -80.1% | MCF7 breast -73.6% | HCT-116 colon -75.6% | HCC-2998 colon -71% | KM12 colon -83%
inactive: BT-549 breast 55.3%

CNCCCNc1ccnc2cc(Cl)ccc12
active: T-47D breast -5.41% | BT-549 breast -10.3% | MDA-MB-435 melanoma -98% | SW-620 colon -23.3% | MCF7 breast 2.35% | HCT-116 colon 3.6% | HCC-2998 colon -78.6% | KM12 colon 0.517%

Cc1ccc2oc(=O)cc(-c3nc4ccc([N+](=O)[O-])cc4[nH]3)c2c1
inactive: T-47D breast 25.4% | BT-549 breast 42.4% | MDA-MB-435 melanoma 64.6% | SW-620 colon 78.1% | MCF7 breast 57.2% | HCC-2998 colon 67.2% | KM12 colon 59.7%
active: HCT-116 colon 8.52%

CN(C)CCOc1nc2c3cccnc3cc(-c3cccc(Cl)c3)c2c2ncccc12
inactive: T-47D breast 20.1% | BT-549 breast 57.9% | KM12 colon 14.2%
active: MDA-MB-435 melanoma -59.6% | SW-620 colon -44.3% | MCF7 breast -50% | HCT-116 colon -81.3% | HCC-2998 colon -79.2%

CC(=O)c1ccc(-n2c(-c3cc(-c4ccsc4)n[nH]3)n[nH]c2=S)cc1
inactive: T-47D breast 103% | BT-549 breast 95.3% | MDA-MB-435 melanoma 106% | SW-620 colon 94% | MCF7 breast 90.4% | HCT-116 colon 98.1% | HCC-2998 colon 99% | KM12 colon 100%

COc1ccc([C@@H]2[C@@H](Oc3ccccc3)C(=O)N2c2cc(OC)c(OC)c(OC)c2)cc1F
active: BT-549 breast 1.45% | MDA-MB-435 melanoma -27.5% | HCT-116 colon 2.37%
inactive: T-47D breast 87.4% | SW-620 colon 26.2% | MCF7 breast 14.1% | HCC-2998 colon 12.9% | KM12 colon 11.7%

O=C1C2=C(C(=O)c3c(O)ccc(O)c31)N(c1ccc(N3CCOCC3)nc1)Cc1ccccc1O2
active: T-47D breast -41% | BT-549 breast -78.5% | MDA-MB-435 melanoma -28.6% | SW-620 colon -54.3% | MCF7 breast -34.2% | HCT-116 colon -84.5% | HCC-2998 colon -66.3% | KM12 colon -34.9%

CCCNC(=S)N/N=C(\C)c1ccccn1
inactive: T-47D breast 37.2% | BT-549 breast 32.4% | MDA-MB-435 melanoma 49% | SW-620 colon 33.4% | HCC-2998 colon 44.2% | KM12 colon 32%
active: MCF7 breast 6.77% | HCT-116 colon 4.71%

CCC(C)C1NC(=O)c2nc(oc2-c2ccccc2)-c2csc(n2)-c2csc(n2)-c2nc(oc2C)-c2coc(n2)CNC(=O)C(C(C)CC)NC1=O (centres undefined)
active: T-47D breast -62.5% | BT-549 breast -78.4% | MDA-MB-435 melanoma -87.5% | SW-620 colon -82.6% | MCF7 breast -68.6% | HCT-116 colon -59% | HCC-2998 colon -80.1% | KM12 colon -73.9%

COc1ccc(C(=O)C(CN(C)C)c2ccccc2)cc1 (centres undefined)
active: T-47D breast 9.93% | SW-620 colon -84.7% | MCF7 breast -1.32% | HCT-116 colon -99.1% | KM12 colon 6.49%
inactive: BT-549 breast 12.9% | MDA-MB-435 melanoma 25.4% | HCC-2998 colon 93.9%
